{"source": "the antibiotic and cytotoxicity screens of Wong et al. (2023)", "note": "About 1,500 (3.8%) of roughly 39,000 compounds were called active. Many of the other results were omitted from the sample, so actives are more common in it than they were."}
{"test_system": "HSkMC (human skeletal muscle cells)", "assay": "cytotoxicity call (relative viability < 0.9)", "conditions": "10 µM"}
{"smiles": "CCN(CC)CCOc1ccc(C(=C(Cl)c2ccccc2)c2ccccc2)cc1.O=C(O)CC(O)(CC(=O)O)C(=O)O", "cytotoxicity call": "inactive"}
{"smiles": "C[C@@H]1CN([C@@H](C)CO)C(=O)c2cc(NC(=O)Cc3ccccc3)ccc2O[C@@H]1CN(C)C(=O)Nc1ccc(C(F)(F)F)cc1", "cytotoxicity call": "inactive"}
{"smiles": "Cc1ccc(S(=O)(=O)Nc2ccc3c(c2)C(=O)N([C@H](C)CO)C[C@H](C)[C@H](CN(C)CC2CCCCC2)OCCCC[C@H](C)O3)cc1", "cytotoxicity call": "active"}
{"smiles": "C[C@H]1CN([C@@H](C)CO)C(=O)c2c(c3ccccc3n2C)-c2ccccc2CO[C@H]1CN(C)Cc1cccc(C(F)(F)F)c1", "cytotoxicity call": "inactive"}
{"smiles": "C[C@@H]1CCCCO[C@@H](CN(C)C(=O)Nc2cccc3ccccc23)[C@@H](C)CN([C@H](C)CO)C(=O)c2cc(NS(=O)(=O)c3cn(C)cn3)ccc2O1", "cytotoxicity call": "inactive"}
{"smiles": "C[C@@H]1CCCCO[C@H](CN(C)Cc2ccc(C(F)(F)F)cc2)[C@H](C)CN([C@@H](C)CO)C(=O)c2cc(NC(=O)Nc3ccccc3)ccc2O1", "cytotoxicity call": "inactive"}
{"smiles": "C[C@@H]1CN([C@H](C)CO)C(=O)c2cc(NC(=O)NC3CCCCC3)ccc2O[C@@H](C)CCCCO[C@H]1CN(C)C(=O)NC1CCCCC1", "cytotoxicity call": "inactive"}
{"smiles": "C[C@H]1CN([C@@H](C)CO)C(=O)c2cccc(NS(=O)(=O)c3ccc(Cl)cc3)c2O[C@@H]1CN(C)Cc1ccc(-c2ccccc2)cc1", "cytotoxicity call": "inactive"}
{"smiles": "C[C@@H]1CN([C@@H](C)CO)C(=O)Cc2cc(NC(=O)Nc3ccc(C(F)(F)F)cc3)ccc2O[C@@H]1CN(C)CC1CCCCC1", "cytotoxicity call": "inactive"}
{"smiles": "CN1C(=O)c2cc(NC(=O)Cc3cccs3)ccc2OC[C@@H]2O[C@H](CC(=O)NCCc3ccncc3)CC[C@H]21", "cytotoxicity call": "inactive"}
{"smiles": "Cc1ccc(S(=O)(=O)Nc2ccc3c(c2)C(=O)N([C@@H](C)CO)C[C@@H](C)[C@H](CN(C)C(=O)Nc2ccc(F)cc2)OCCCC[C@@H](C)O3)cc1", "cytotoxicity call": "inactive"}
{"smiles": "C[C@H]1CN([C@@H](C)CO)S(=O)(=O)c2ccc(C#Cc3ccc(F)cc3)cc2O[C@@H]1CN(C)C(=O)c1ccccn1", "cytotoxicity call": "inactive"}
{"smiles": "CN1C(=O)NC2(CCNCC2)C1=O", "cytotoxicity call": "inactive"}
{"smiles": "C[C@@H]1CCCCO[C@@H](CN(C)C(=O)C2CCCCC2)[C@@H](C)CN([C@@H](C)CO)C(=O)c2cc(NC(=O)CCC(F)(F)F)ccc2O1", "cytotoxicity call": "inactive"}
{"smiles": "C[C@H]1CN([C@@H](C)CO)C(=O)c2c(c3ccccc3n2C)-c2ccccc2CO[C@H]1CN(C)C(=O)Nc1cccc(C(F)(F)F)c1", "cytotoxicity call": "inactive"}
{"smiles": "C=CC(=O)N1CC[C@@H](Oc2nc(Nc3ccc(N4CCC(N5CCN(C)CC5)CC4)cc3)c(C(N)=O)nc2CC)C1", "cytotoxicity call": "active"}
{"smiles": "Cc1ncc([N+](=O)[O-])n1C[C@@H](O)CCl", "cytotoxicity call": "inactive"}
{"smiles": "Cc1c(CN2CCC(Nc3ncnc4sc(CC(F)(F)F)cc34)CC2)ccc2c1cc(C#N)n2Cc1cn[nH]c1", "cytotoxicity call": "active"}
{"smiles": "C[C@H](CO)N1C[C@H](C)[C@H](CN(C)C(=O)Nc2ccc3c(c2)OCO3)OCCCC[C@H](C)Oc2ccc(NC(=O)CCCCCC(=O)Nc3ccccc3N)cc2C1=O", "cytotoxicity call": "inactive"}
{"smiles": "C[C@H]1O[C@@H](OC(=O)[C@]23CCC(C)(C)C[C@H]2C2=CC[C@H]4[C@@]5(C)CC[C@H](O[C@@H]6O[C@H](C(=O)O)[C@@H](O)[C@H](O[C@@H]7OC[C@@H](O)[C@H](O)[C@H]7O)[C@H]6O[C@@H]6O[C@H](CO)[C@H](O)[C@H](O)[C@H]6O)[C@@](C)(C=O)[C@@H]5CC[C@@]4(C)[C@]2(C)C[C@H]3O)[C@H](O[C@H]2O[C@@H](CO)[C@@H](O)[C@@H](O)[C@@H]2O)[C@@H](O)[C@H]1O[C@@H]1O[C@H](C)[C@@H](O[C@H]2OC[C@@H](O)[C@@H](O)[C@@H]2O)[C@H](O)[C@@H]1O", "cytotoxicity call": "inactive"}
{"smiles": "C[C@@H]1CN([C@@H](C)CO)C(=O)c2cccc(NC(=O)Nc3cccc4ccccc34)c2O[C@H]1CN(C)S(=O)(=O)c1ccccc1", "cytotoxicity call": "inactive"}
{"smiles": "C[C@@H]1CCCCO[C@H](CN(C)Cc2ccccc2)[C@@H](C)CN([C@@H](C)CO)C(=O)c2cc(NC(=O)Nc3cccc4ccccc34)ccc2O1", "cytotoxicity call": "active"}
{"smiles": "COC1=C(OC)C(=O)C(C/C=C(\\C)CC/C=C(\\C)CC/C=C(\\C)CC/C=C(/C)CC/C=C(\\C)CC/C=C(\\C)CC/C=C(\\C)CC/C=C(\\C)CC/C=C(\\C)CCC=C(C)C)=C(C)C1=O", "cytotoxicity call": "inactive"}
{"smiles": "O=C(C[C@H]1C[C@@H]2c3cc(NC(=O)Nc4ccc(C(F)(F)F)cc4)ccc3O[C@@H]2[C@H](CO)O1)NCc1cc(F)ccc1F", "cytotoxicity call": "inactive"}
{"smiles": "C[C@@H]1CN([C@H](C)CO)C(=O)Cc2cc(NC(=O)Cc3ccccc3)ccc2O[C@H]1CN(C)Cc1ccc(Cl)c(Cl)c1", "cytotoxicity call": "inactive"}
{"smiles": "C[C@H](CO)N1C[C@H](C)[C@H](CN(C)CC2CCCCC2)OCCCC[C@H](C)Oc2ccc(NC(=O)Nc3cccc4ccccc34)cc2C1=O", "cytotoxicity call": "active"}
{"smiles": "COc1ccc(C#Cc2ccc3c(c2)[C@]2(C(=O)N3)[C@H](C(N)=O)[C@H]3C(=O)O[C@H](c4ccccc4)[C@H](c4ccccc4)N3[C@@H]2c2ccc(OCCO)cc2)cc1", "cytotoxicity call": "inactive"}
{"smiles": "C[C@@H]1CN([C@H](C)CO)C(=O)c2cc(C#Cc3ccccc3F)cnc2O[C@@H]1CN(C)C(=O)c1ccc2c(c1)OCO2", "cytotoxicity call": "inactive"}
{"smiles": "COc1ccc(NC(=O)Nc2ccc3c(c2)C(=O)N([C@H](C)CO)C[C@H](C)[C@@H](CN(C)Cc2ccc(C(F)(F)F)cc2)O3)cc1", "cytotoxicity call": "inactive"}
{"smiles": "COc1ccc(C[C@@H]2c3cc(OC)c(OC)cc3CC[N@+]2(C)CCC(=O)OCCCCCOC(=O)CC[N@@+]2(C)CCc3cc(OC)c(OC)cc3[C@H]2Cc2ccc(OC)c(OC)c2)cc1OC", "cytotoxicity call": "active"}
{"smiles": "C[C@H](CO)N1C[C@H](C)[C@@H](CN(C)C(=O)Nc2ccc3c(c2)OCO3)Oc2c(NC(=O)C3CC3)cccc2C1=O", "cytotoxicity call": "inactive"}
{"smiles": "Cc1cc(C)c2c(c1)[C@@H](N(Cc1cc(C(F)(F)F)cc(C(F)(F)F)c1)c1nnn(C)n1)CCCN2C[C@H]1CC[C@H](C(=O)O)CC1", "cytotoxicity call": "active"}
{"smiles": "C[C@@H]1CN([C@@H](C)CO)C(=O)Cc2cc(NC(=O)Nc3ccc(C(F)(F)F)cc3)ccc2O[C@H]1CN(C)Cc1ccc(Oc2ccccc2)cc1", "cytotoxicity call": "active"}
{"smiles": "C=c1cc(C)ccc1=C1NN=C(NC(=O)CC)O1", "cytotoxicity call": "inactive"}
{"smiles": "CC(C)NC(=O)N(C)C[C@H]1OCCCC[C@H](C)Oc2ccc(NS(C)(=O)=O)cc2C(=O)N([C@@H](C)CO)C[C@@H]1C", "cytotoxicity call": "inactive"}
{"smiles": "C[C@@H]1CN([C@@H](C)CO)C(=O)c2c(c3ccccc3n2C)-c2ccccc2CO[C@H]1CN(C)Cc1ccc(C(F)(F)F)cc1", "cytotoxicity call": "active"}
{"smiles": "Cc1ccc(S(=O)(=O)Nc2ccc3c(c2)C(=O)N([C@@H](C)CO)C[C@H](C)[C@H](CN(C)C(=O)Nc2ccccc2)OCCCC[C@H](C)O3)cc1", "cytotoxicity call": "inactive"}
{"smiles": "Cc1cccnc1[C@H](c1ccc(F)cc1)N(C)C(=O)C1CCN(CCOc2ccc(Cl)cc2Cl)CC1", "cytotoxicity call": "active"}
{"smiles": "COc1ccc(CN(C)C[C@H]2OCCCC[C@H](C)Oc3ccc(NC(=O)c4ccccc4)cc3C(=O)N([C@@H](C)CO)C[C@H]2C)cc1", "cytotoxicity call": "inactive"}
{"smiles": "C[C@@H](O)C#Cc1ccc2c(c1)O[C@H](CN(C)C(=O)Cc1ccccn1)[C@@H](C)CN([C@@H](C)CO)S2(=O)=O", "cytotoxicity call": "inactive"}
{"smiles": "CO[C@H]1O[C@H](CO)[C@@H](OC(=O)Nc2ccccc2-c2ccccc2)[C@H](OC(=O)Nc2ccccc2)[C@@H]1OC(=O)Nc1ccccc1", "cytotoxicity call": "inactive"}
{"smiles": "CS(=O)(=O)Nc1ccc2c(c1)[C@H]1C[C@H](CC(=O)NCc3ccc(-c4ccccc4)cc3)O[C@H](CO)[C@H]1O2", "cytotoxicity call": "inactive"}
{"smiles": "C[C@H](CO)N1C[C@H](C)[C@H](CN(C)C(=O)Nc2ccc(C(F)(F)F)cc2)Oc2ccc(NC(=O)Nc3ccccc3)cc2C1=O", "cytotoxicity call": "active"}
{"smiles": "C[C@H]1CN([C@@H](C)CO)C(=O)c2cc(NC(=O)Nc3ccc4c(c3)OCO4)ccc2O[C@H]1CN(C)S(=O)(=O)c1cn(C)cn1", "cytotoxicity call": "inactive"}
{"smiles": "C[C@@H]1CCCCO[C@H](CN(C)S(=O)(=O)c2cn(C)cn2)[C@@H](C)CN([C@@H](C)CO)C(=O)c2cc(NC(=O)Nc3ccc(C(F)(F)F)cc3)ccc2O1", "cytotoxicity call": "inactive"}
{"smiles": "C[C@@H](NC(=O)C[C@@H]1CC[C@H](NC(=O)CN2CCOCC2)[C@@H](CO)O1)c1ccccc1", "cytotoxicity call": "inactive"}
{"smiles": "C[C@H]1CN([C@@H](C)CO)S(=O)(=O)c2ccc(/C=C/c3ccccc3)cc2O[C@@H]1CN(C)C(=O)Nc1cc(F)ccc1F", "cytotoxicity call": "inactive"}
{"smiles": "CC(C)NC(=O)N(C)C[C@@H]1Oc2ccc(NS(=O)(=O)c3cn(C)cn3)cc2C(=O)N([C@@H](C)CO)C[C@@H]1C", "cytotoxicity call": "inactive"}
{"smiles": "C[C@H]1CN([C@@H](C)CO)C(=O)Cc2cc(NC(=O)Cc3ccccc3)ccc2O[C@H]1CN(C)Cc1ccc(C(F)(F)F)cc1", "cytotoxicity call": "inactive"}
{"smiles": "COc1ncc(NC(=O)C2CC2)c(OC)n1", "cytotoxicity call": "inactive"}
{"smiles": "O=C(CCCCCNC(=O)OCCCOc1ccc(C2=N[C@]3(Cc4ccccc4)C(=O)N(Cc4ccccc4)Cc4ccccc4[C@@H]3O2)cc1)NO", "cytotoxicity call": "inactive"}
{"smiles": "C[C@@H]1CN([C@@H](C)CO)C(=O)c2cc(NC(=O)Nc3ccc(F)cc3)ccc2O[C@@H]1CN(C)C(=O)Nc1cccc2ccccc12", "cytotoxicity call": "active"}
{"smiles": "Cc1ccc(S[C@]2(C(=O)NCCN3CCOCC3)CC(=O)N(Cc3ccccc3Cl)[C@@H]2c2ccc(CO)cc2I)cc1", "cytotoxicity call": "inactive"}
{"smiles": "Cc1noc(C)c1NC(=O)Nc1ccc2c(c1)C(=O)N([C@H](C)CO)C[C@H](C)[C@H](CN(C)Cc1ccc3c(c1)OCO3)OCCCC[C@H](C)O2", "cytotoxicity call": "inactive"}
{"smiles": "COc1ccc(NC(=O)Nc2ccc3c(c2)C(=O)N([C@H](C)CO)C[C@H](C)[C@@H](CN(C)Cc2ccc(C(F)(F)F)cc2)OCCCC[C@@H](C)O3)cc1", "cytotoxicity call": "inactive"}
{"smiles": "COc1ccc(NC(=O)N(C)C[C@@H]2Oc3c(NC(=O)C4CC4)cccc3C(=O)N([C@@H](C)CO)C[C@@H]2C)cc1", "cytotoxicity call": "inactive"}
{"smiles": "C[C@@H]1CCCCO[C@@H](CN(C)Cc2ccccc2)[C@H](C)CN([C@@H](C)CO)C(=O)c2cc(NC(=O)C3CCCCC3)ccc2O1", "cytotoxicity call": "inactive"}
{"smiles": "COc1cccc(OC)c1C(=O)O[C@H]1[C@@H]2OC(=O)[C@H](Cc3cccc(Br)c3)C/C=C/C[C@@H](Cc3cccc(Br)c3)C(=O)O[C@H]2[C@@H](OC)O[C@@H]1CO", "cytotoxicity call": "inactive"}
